A selection: hits, their analogues and other compounds. The true share with any hit is near 2.8%.
Pol eta inh-1 – blocks human DNA polymerase eta activity; recombinant Pol eta, fluorescent DNA replication assay; Q9Y253; 390,000 tested, 1.2% active; Potency, µM (series often up to 114 µM), for the others: at the top dose activity change, negative = inhibition, actives largely listed as inhibitors; note: potency is the fitted concentration of half-maximal effect; % is set by controls: 0 for no effect and ±100 for the full control effect
Target sequence (Q9Y253 whole entry, looked up): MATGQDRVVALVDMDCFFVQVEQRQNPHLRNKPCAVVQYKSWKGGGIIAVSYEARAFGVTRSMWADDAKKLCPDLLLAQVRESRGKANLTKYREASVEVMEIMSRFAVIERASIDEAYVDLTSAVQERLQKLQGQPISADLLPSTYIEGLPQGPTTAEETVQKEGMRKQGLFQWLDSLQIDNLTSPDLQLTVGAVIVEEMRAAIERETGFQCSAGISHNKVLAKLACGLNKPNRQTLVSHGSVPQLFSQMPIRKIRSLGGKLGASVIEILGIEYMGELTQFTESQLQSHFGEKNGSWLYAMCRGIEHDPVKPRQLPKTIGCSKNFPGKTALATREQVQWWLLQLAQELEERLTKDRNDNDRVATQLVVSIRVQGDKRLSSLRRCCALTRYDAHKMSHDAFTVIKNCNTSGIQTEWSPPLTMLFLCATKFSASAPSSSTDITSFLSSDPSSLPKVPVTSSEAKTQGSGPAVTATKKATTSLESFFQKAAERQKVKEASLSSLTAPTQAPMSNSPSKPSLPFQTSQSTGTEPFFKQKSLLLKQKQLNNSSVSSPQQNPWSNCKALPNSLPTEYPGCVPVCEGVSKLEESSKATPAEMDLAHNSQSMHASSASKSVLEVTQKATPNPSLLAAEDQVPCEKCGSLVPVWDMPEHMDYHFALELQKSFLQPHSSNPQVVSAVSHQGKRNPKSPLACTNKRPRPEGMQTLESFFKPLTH
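Pol eta at 10 nM preincubated with compounds 15 min at room temperature; reaction started with fluorescent substrate (50 nM final) and read kinetically at 0 and 10 min.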
POLB inh – blocks human DNA polymerase beta activity; P06746; Pol beta primer extension/strand displacement, fluorescence kinetic; Potency, µM (top dose mostly 114 µM), without a hit: top-dose activity change, negative = inhibition, usual class: inhibitors; 340,000 tested, 1.3% active; note: potency is the fitted concentration of half-maximal effect; % is set by controls: 0 for no effect and ±100 for the full control effect
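Enzyme-only controls used 10 nM Pol beta; buffer lacking enzyme served as negative control. Compound preincubated 15 min, then 50 nM substrate added; 0 and 10 min reads at room temperature.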
Pol iota inh – DNA polymerase iota (human) inhibition | Potency, µM (doses to about 115 µM), inactives show at the top dose activity, negative = inhibition, actives largely listed as inhibitors | 390,000 tested, 1% active | Q9UNA4 | AID 588590 | Pol iota fluorescent replication assay, 10 min; note: potency is the fitted concentration of half-maximal effect
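Pol iota at 10 nM preincubated 15 min with compounds at room temperature; reaction started with fluorescent substrate, 50 nM final. Fluorescence read kinetically at 0 and 10 min; buffer-only wells as negative control.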
WRN inhibitor – inhibitors of human WRN helicase; WRN helicase unwinding, fluorescent forked duplex, kinetic; Potency, µM (titrated, usually from 114 µM), inactives show top-dose activity change, negative = inhibition, actives largely listed as inhibitors; Q14191; 360,000 tested, 0.46% active; note: potency is the fitted concentration of half-maximal effect; % is set by controls: 0 for no effect and ±100 for the full control effect; nearly all actives have a fitted effect of over 55% in size
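Screening of the MLSMR collection measured strand separation of a quenched forked DNA duplex (100 nM) by 20 nM WRN with 2 mM ATP, all final. Compounds were preincubated with enzyme 15 min at room temperature.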
Pol kappa inh-1 – blocks human DNA polymerase kappa activity. purified Pol kappa, fluorescent DNA synthesis assay, 10 min. Potency, µM (doses to about 107 µM), without a hit: top-dose activity, negative = inhibition, most hits filed as inhibitors. Q9UBT6. 400,000 tested, 0.53% active; note: potency is the fitted concentration of half-maximal effect; % is set by controls: 0 for no effect and ±100 for the full control effect
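10 nM Pol kappa was preincubated with compounds for 15 min at room temperature. Reaction started with 50 nM (final) substrate. Fluorescence read kinetically at 0 and 10 min.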
PI5P4K alpha inh – blocks human PI5P4K alpha kinase activity. P48426. PI5P4Kalpha enzyme, ADP-Glo luminescence, 60 min; hits give low values. max response, %. 330,000 tested, 1.2% active; active = max response of -50% or lower; inconclusive = between -30% and -50%; inactive = -30% or higher; note: value at the top dose of about 77 µM; % is set by controls: 0 for no effect and ±100 for the full control effect
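Compounds were pin-transferred onto PI5P4Kalpha and substrate in HEPES pH 7.4 buffer with EGTA, CHAPS and 5% DMSO. ATP (5 microM final) started the reaction, which ran 60 minutes at room temperature before ADP-Glo detection.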
GALK confirm – confirmation of human galactokinase (GALK) inhibitors | shares compounds with Pol eta inh-1 | purified GALK, Kinase-Glo ATP depletion luminescence | Potency, µM (series often up to 115 µM), for the others: at the highest dose activity, negative = inhibition, usual class: inhibitors | 150 tested, 70% active | AID 2015
GALK redox cs – counter-screen for GALK inhibitors: redox cycling H2O2 generation | shares compounds with Pol eta inh-1 | Phenol red-HRP H2O2 redox cycling, absorbance 600 nm | Potency, µM (series often up to 115 µM), for inactives: at the highest dose activity change, negative = H2O2 signal, hits mostly inhibitors | 150 tested, 40% active | AID 2035
HEK293 tox – counter-screen for GALK inhibitors: HEK293 cell cytotoxicity; shares compounds with Pol eta inh-1; HEK-293 viability, ATP luminescence (CellTiter-Glo), 24/48 h; Potency, µM (series often up to 46.1 µM), for the others: at the highest dose activity change, negative = cytotoxicity, most hits filed as inhibitors; 170 tested, 10% active; AID 2547; note: potency is the fitted concentration of half-maximal effect; % is set by controls: 0 for no effect and ±100 for the full control effect
Pol kappa inh-2 – Pol kappa (human) inhibition, cherry-pick confirmation | shares compounds with Pol eta inh-1 | purified Pol-kappa, fluorescent strand-displacement substrate | Potency, µM, actives largely listed as inhibitors | 920 tested, 76% active; note: potency is the fitted concentration of half-maximal effect
Pol eta inh-2 – confirmation of human DNA polymerase eta inhibitors; shares compounds with Pol eta inh-1; Pol eta primer extension, TAMRA/BHQ fluorescence, 10 min; Potency, µM, hits mostly inhibitors; 2,600 tested, 64% active; AID 720502; note: potency is the fitted concentration of half-maximal effect
* hit, by the source's call; [ ] = remark or other dose. Unless noted, calls come from the whole dose curve; as a rule, active = well fitted curve in the direction sought with a large enough effect; inconclusive = small, poorly fitted or top-dose-only effect, or another doubt; inactive = no such curve, though single readings can be large; an effect the other way counts as inactive or inconclusive.

What do the screens show for `Nc1c(C=C2C=CC(=O)C=C2)c(=O)nc2sc(CC(=O)N3CCOCC3)nn12`?
Pol eta inh-1: inconclusive; POLB inh: 34%; Pol iota inh: -26%; WRN inhibitor: -7%[11.6 µM]; Pol kappa inh-1: -32%; PI5P4K alpha inh: -22; Pol eta inh-2: 76*

How did OC[C@@H]1CN(Cc2ccncc2)C[C@H](n2cnc3c(NCc4ccncc4)ncnc32)O1 do in these assays?
WRN inhibitor: -3%; PI5P4K alpha inh: 5

What do the screens show for `O=C(COC(=O)c1cc(=O)[nH]c2ccccc12)NCc1cccs1`?
Pol eta inh-1: -16%; POLB inh: 5%; Pol iota inh: -14%; WRN inhibitor: -12%; Pol kappa inh-1: -2%; PI5P4K alpha inh: 5

How did CN(C)c1ccc(/C=C/c2cc[n+]([O-])c3ccccc23)cc1 do in these assays?
Pol iota inh: 6%; Pol kappa inh-1: 2%

How did CCOC(=O)N1CCN(C(=O)Cn2ncc3ccccc32)CC1 do in these assays?
Pol eta inh-1: inconclusive; POLB inh: 20µM*; Pol iota inh: inconclusive; WRN inhibitor: -20%[57.1 µM]; Pol kappa inh-1: inconclusive; PI5P4K alpha inh: -20; Pol eta inh-2: inconclusive

What do the screens show for `CC(=O)OCC1=C(C(=O)O)N2C(=O)C(NC(=O)Cn3nc(C(F)F)c(Cl)c3C)C2SC1` (stereo unspecified)?
Pol eta inh-1: 20µM*; POLB inh: 28µM*; Pol iota inh: inconclusive; WRN inhibitor: -11%[11.6 µM]; Pol kappa inh-1: 50µM*; PI5P4K alpha inh: -5; Pol eta inh-2: 60*

How did N#C/C(=C\c1ccc(-c2ccc(F)cc2F)o1)c1nc2ccccc2[nH]1 do in these assays?
Pol eta inh-1: -1%; POLB inh: inconclusive; Pol iota inh: inconclusive; Pol kappa inh-1: -8%

Results for O=c1c2ccccc2nc2sc(Nc3cccc(Cl)c3)nn12 ?
Pol eta inh-1: 0%; Pol iota inh: 11%; Pol kappa inh-1: -3%

How did O=S(=O)(Cc1ccco1)Cc1nc(-c2ccc(Cl)cc2)cs1 do in these assays?
Pol eta inh-1: -9%; POLB inh: -1%; Pol iota inh: -10%; WRN inhibitor: 5%; Pol kappa inh-1: -2%; PI5P4K alpha inh: 0

How did COc1ccccc1C(CNC(=O)c1ccc(NS(=O)(=O)c2ccc(C(C)=O)cc2)cc1)N1CCCC1 (stereo unspecified) do in these assays?
Pol eta inh-1: 16µM*; Pol iota inh: 32µM*; WRN inhibitor: -13%[11.6 µM]; Pol kappa inh-1: inconclusive; PI5P4K alpha inh: -17; Pol eta inh-2: inconclusive

How did O=c1ccc2[n+]([O-])c3ccc(O)cc3oc-2c1 do in these assays?
Pol eta inh-1: inactive; POLB inh: 63µM*; Pol iota inh: 25µM*; WRN inhibitor: inactive; Pol kappa inh-1: inconclusive; PI5P4K alpha inh: -23; Pol kappa inh-2: 24*

How did O=C(CSc1ncn(-c2ccccc2)n1)Nc1nc2c(s1)CCCC2 do in these assays?
Pol eta inh-1: 50µM*; POLB inh: 32µM*; Pol iota inh: 25µM*; WRN inhibitor: -26%[57.1 µM]; Pol kappa inh-1: 0%; Pol eta inh-2: inconclusive

Results for COc1cc(/C=C2\C(=N)N3N=C(S(C)(=O)=O)SC3=NC2=O)cc(OC)c1OCCOc1cccc(C)c1 ?
Pol eta inh-1: inconclusive; POLB inh: inconclusive; Pol iota inh: 93%; WRN inhibitor: -33%; Pol kappa inh-1: -8%; PI5P4K alpha inh: inconclusive

Results for Cc1c(Cl)cnc(NC(=O)COC(=O)[C@@H](NC(=O)c2ccco2)C(C)C)c1Cl ?
Pol eta inh-1: 50µM*; Pol iota inh: inconclusive; WRN inhibitor: -8%[11.6 µM]; Pol kappa inh-1: -17%; PI5P4K alpha inh: inconclusive; Pol kappa inh-2: inconclusive; Pol eta inh-2: inconclusive

How did O=C(O)c1cc(NN=C2c3ccccc3-c3ccccc32)ccc1Cl do in these assays?
Pol eta inh-1: 22µM*; POLB inh: 50µM*; Pol iota inh: inconclusive; WRN inhibitor: inconclusive; Pol kappa inh-1: inconclusive; PI5P4K alpha inh: 1; Pol eta inh-2: 38*

Results for Cn1sc2ccccc2c1=O ?
Pol eta inh-1: 4%; WRN inhibitor: 4%; PI5P4K alpha inh: inconclusive

Results for Cc1ccc(Cl)c2c1N[C@@H](c1ccc(C(=O)O)cc1)[C@H]1CC=C[C@@H]21 ?
Pol eta inh-1: inconclusive; POLB inh: 16µM*; Pol iota inh: 32µM*; Pol kappa inh-1: 32µM*; Pol kappa inh-2: 75*; Pol eta inh-2: inconclusive

How did CCCNC(=O)C1(C)CCN(Cc2ccc(-c3ccccc3)o2)C1 (stereo unspecified) do in these assays?
WRN inhibitor: -1%; PI5P4K alpha inh: -12

Results for CN(C)S(=O)(=O)N1CCC(Oc2cccc(C(=O)N3CCCCCC3)c2)CC1 ?
Pol eta inh-1: -10%; POLB inh: -8%; Pol iota inh: 9%; WRN inhibitor: -19%; Pol kappa inh-1: -6%; PI5P4K alpha inh: -1
